Reference: PubChem BioAssay (NCI)
Compounds without any hit were thinned out: in the full panel of roughly 83,000, 20% have a hit.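 Activity criterion: percent growth below 10, measured after cells in 96-well plates were exposed to a single compound concentration for 48 hours.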 Active and inactive are the calls of the source.

Assays:
Assay in all cases: NCI-60 one-dose screen, 48 h (100 = growth as untreated, 0 = no growth, -100 = all killed)
Details in all cases: 10 µM unless noted
SK-MEL-2 melanoma = tested on: SK-MEL-2 melanoma
EKVX NSCLC = tested on: EKVX NSCLC
SN12C renal = tested on: SN12C renal
UO-31 renal = tested on: UO-31 renal
TK-10 renal = tested on: TK-10 renal
ACHN renal = tested on: ACHN renal
CAKI-1 renal = tested on: CAKI-1 renal
A498 renal = tested on: A498 renal
CCRF-CEM leukemia = tested on: CCRF-CEM leukemia
MOLT-4 leukemia = tested on: MOLT-4 leukemia
SR leukemia = tested on: SR leukemia
RPMI-8226 leukemia = tested on: RPMI-8226 leukemia
OVCAR-8 ovarian = tested on: OVCAR-8 ovarian
OVCAR-5 ovarian = tested on: OVCAR-5 ovarian
OVCAR-4 ovarian = tested on: OVCAR-4 ovarian
SK-OV-3 ovarian = tested on: SK-OV-3 ovarian
IGROV1 ovarian = tested on: IGROV1 ovarian
OVCAR-3 ovarian = tested on: OVCAR-3 ovarian
HS 578T breast = tested on: HS 578T breast
NCI/ADR-RES ovarian = tested on: NCI/ADR-RES ovarian

Measured: growth

O=C(Cn1cc[n+](CC(=O)c2ccc(-c3ccccc3)cc2)c1)Nc1cccc2cccnc12
inactive: SK-MEL-2 melanoma 83% | EKVX NSCLC 86.8% | SN12C renal 75.9% | UO-31 renal 94.3% | TK-10 renal 119% | ACHN renal 105% | CAKI-1 renal 102% | A498 renal 88.6% | CCRF-CEM leukemia 64.9% | MOLT-4 leukemia 73.5% | SR leukemia 53.9% | RPMI-8226 leukemia 33.5% | OVCAR-8 ovarian 76.6% | OVCAR-5 ovarian 90.6% | OVCAR-4 ovarian 32.9% | SK-OV-3 ovarian 80% | IGROV1 ovarian 27.3% | OVCAR-3 ovarian 50.1% | HS 578T breast 75.8% | NCI/ADR-RES ovarian 97.9%

O=C(Nc1cccc(C(F)(F)F)c1)c1cc(-c2ccc(F)cc2F)ccc1O
inactive: TK-10 renal 12.6% | CCRF-CEM leukemia 20.8% | SR leukemia 24% | OVCAR-8 ovarian 11.5% | OVCAR-4 ovarian 12.4% | IGROV1 ovarian 10.4%
active: SK-MEL-2 melanoma -12.6% | EKVX NSCLC 9.81% | SN12C renal 2.11% | UO-31 renal -14.3% | ACHN renal 5.71% | CAKI-1 renal -21% | A498 renal -38.5% | MOLT-4 leukemia 4.43% | RPMI-8226 leukemia -10.3% | OVCAR-5 ovarian 9.98% | SK-OV-3 ovarian -0.0407% | OVCAR-3 ovarian 9.88% | HS 578T breast -5.22% | NCI/ADR-RES ovarian 4.03%

CC(C)(C)c1ccc(C(=O)Nc2sc3c(c2C(N)=O)CC/C(=N\O)C3)cc1
active: SK-MEL-2 melanoma -3.77% | UO-31 renal -33.7% | SR leukemia 6.35% | RPMI-8226 leukemia -16.7%
inactive: EKVX NSCLC 25.9% | SN12C renal 21.5% | TK-10 renal 32% | ACHN renal 12.2% | CAKI-1 renal 12.7% | A498 renal 34.6% | CCRF-CEM leukemia 10.1% | MOLT-4 leukemia 15% | OVCAR-8 ovarian 15.8% | OVCAR-5 ovarian 26.6% | OVCAR-4 ovarian 10% | SK-OV-3 ovarian 35.1% | IGROV1 ovarian 27.6% | OVCAR-3 ovarian 12.6% | HS 578T breast 38.7% | NCI/ADR-RES ovarian 11.7%

COc1cc(C2N=C(NNc3ccccc3)NC(C)=C2C(C)=O)ccc1O (stereo not given)
inactive: SK-MEL-2 melanoma 97.1% | EKVX NSCLC 79.3% | SN12C renal 95.5% | UO-31 renal 63.2% | TK-10 renal 149% | ACHN renal 63% | CAKI-1 renal 56.8% | A498 renal 105% | CCRF-CEM leukemia 101% | MOLT-4 leukemia 89.9% | SR leukemia 57.7% | RPMI-8226 leukemia 110% | OVCAR-8 ovarian 94.2% | OVCAR-5 ovarian 92.7% | OVCAR-4 ovarian 93% | SK-OV-3 ovarian 90.1% | IGROV1 ovarian 69.9% | OVCAR-3 ovarian 122% | HS 578T breast 108% | NCI/ADR-RES ovarian 87.8%

CCO/C=N/C1=C(C#N)C(c2ccc(Cl)cc2)c2sc3c(CC)cccc3c2O1 (stereo not given)
active: A498 renal 2.43% | RPMI-8226 leukemia 9.39% | OVCAR-3 ovarian -20.5%
inactive: SK-MEL-2 melanoma 38.8% | EKVX NSCLC 47.8% | SN12C renal 36.3% | UO-31 renal 39.5% | TK-10 renal 60.6% | ACHN renal 40.9% | CAKI-1 renal 40.6% | CCRF-CEM leukemia 16.1% | MOLT-4 leukemia 23.6% | SR leukemia 18% | OVCAR-8 ovarian 28.5% | OVCAR-5 ovarian 36.9% | OVCAR-4 ovarian 76.5% | SK-OV-3 ovarian 58.2% | IGROV1 ovarian 23% | HS 578T breast 18.4% | NCI/ADR-RES ovarian 14.9%

CCCSc1nc(Nc2ccc(/C(C)=N\NC(N)=S)cc2)c(C#N)c(-c2ccccc2)n1
inactive: SK-MEL-2 melanoma 87.9% | EKVX NSCLC 74.4% | SN12C renal 77.9% | UO-31 renal 46.9% | TK-10 renal 95% | ACHN renal 35.4% | CAKI-1 renal 48.1% | A498 renal 102% | CCRF-CEM leukemia 69.3% | MOLT-4 leukemia 52.8% | SR leukemia 57.1% | RPMI-8226 leukemia 67.5% | OVCAR-8 ovarian 56% | OVCAR-5 ovarian 85.5% | OVCAR-4 ovarian 58.7% | SK-OV-3 ovarian 125% | IGROV1 ovarian 86.9% | OVCAR-3 ovarian 31.4% | HS 578T breast 62.5% | NCI/ADR-RES ovarian 53.5%

C=CCOc1cccc(/C=C2\SC(=S)N(C3CC(=O)N(c4ccc(Br)cc4)C3=O)C2=O)c1 (stereo not given)
inactive: SK-MEL-2 melanoma 117% | EKVX NSCLC 105% | SN12C renal 92.8% | UO-31 renal 89.6% | TK-10 renal 126% | ACHN renal 94.8% | CAKI-1 renal 104% | A498 renal 105% | CCRF-CEM leukemia 96.7% | MOLT-4 leukemia 105% | SR leukemia 93.7% | RPMI-8226 leukemia 96.4% | OVCAR-8 ovarian 99.9% | OVCAR-5 ovarian 108% | OVCAR-4 ovarian 109% | SK-OV-3 ovarian 88% | IGROV1 ovarian 103% | OVCAR-3 ovarian 108% | HS 578T breast 106% | NCI/ADR-RES ovarian 99.9%

COc1ccc2c(c1)Oc1nc(N)c(C#N)c(N)c1C2Sc1ccc(C)cc1 (stereo not given)
inactive: EKVX NSCLC 19.3% | A498 renal 33.4% | OVCAR-8 ovarian 12.7% | OVCAR-5 ovarian 15.9% | OVCAR-4 ovarian 15.1% | SK-OV-3 ovarian 86.4% | HS 578T breast 14.8%
active: SK-MEL-2 melanoma -36.4% | SN12C renal 0.951% | UO-31 renal -81.6% | TK-10 renal -23.4% | ACHN renal -96.9% | CAKI-1 renal -7.52% | CCRF-CEM leukemia -16.1% | MOLT-4 leukemia -12.9% | SR leukemia 0.429% | RPMI-8226 leukemia -19% | IGROV1 ovarian -76.5% | OVCAR-3 ovarian -77.1% | NCI/ADR-RES ovarian 5.39%

Nc1ccccc1NC(=O)c1ccc(NC(=O)C/C=C/c2cccnc2)cn1
inactive: SK-MEL-2 melanoma 15.9% | EKVX NSCLC 52.9% | SN12C renal 25.2% | TK-10 renal 17.4% | ACHN renal 26.1% | CAKI-1 renal 29.2% | CCRF-CEM leukemia 15.8% | MOLT-4 leukemia 17.3% | SR leukemia 28.2% | OVCAR-8 ovarian 21.5% | OVCAR-5 ovarian 26% | OVCAR-4 ovarian 32.9% | SK-OV-3 ovarian 29.4% | IGROV1 ovarian 16.7% | OVCAR-3 ovarian 22.7% | HS 578T breast 24.6% | NCI/ADR-RES ovarian 19%
active: UO-31 renal 0.829% | A498 renal -35.3% | RPMI-8226 leukemia -12%

O=C(Nc1ccc(F)c(F)c1)c1cc(-c2ccc(F)cc2F)ccc1O
inactive: TK-10 renal 14.2% | CCRF-CEM leukemia 15.2% | SR leukemia 32.8% | OVCAR-5 ovarian 12.1% | OVCAR-4 ovarian 10% | IGROV1 ovarian 14.9%
active: SK-MEL-2 melanoma -11.3% | EKVX NSCLC 8.23% | SN12C renal -1.95% | UO-31 renal -12.5% | ACHN renal 2% | CAKI-1 renal -18.8% | A498 renal -53.2% | MOLT-4 leukemia 2.67% | RPMI-8226 leukemia -11.4% | OVCAR-8 ovarian 9.13% | SK-OV-3 ovarian 6.7% | OVCAR-3 ovarian 7.32% | HS 578T breast -0.443% | NCI/ADR-RES ovarian 2.02%

O=C(c1ccc(O)cc1)[C@@H]1CN[C@@]2(C(=O)Nc3ccccc32)[C@H]1c1ccc(F)cc1
inactive: SK-MEL-2 melanoma 104% | EKVX NSCLC 91.9% | SN12C renal 98.6% | UO-31 renal 77.3% | TK-10 renal 123% | ACHN renal 94.5% | CAKI-1 renal 106% | A498 renal 112% | CCRF-CEM leukemia 99.2% | MOLT-4 leukemia 90.5% | SR leukemia 87.5% | RPMI-8226 leukemia 95.4% | OVCAR-8 ovarian 99.2% | OVCAR-5 ovarian 104% | OVCAR-4 ovarian 102% | SK-OV-3 ovarian 115% | IGROV1 ovarian 95.3% | OVCAR-3 ovarian 117% | HS 578T breast 110% | NCI/ADR-RES ovarian 99.2%

NC(N)=Nc1ccc(Oc2cccc(Nc3ccc(Cl)cc3)c2)cn1
inactive: SK-MEL-2 melanoma 64.6% | EKVX NSCLC 16.1% | SN12C renal 12.3% | UO-31 renal 39.1% | TK-10 renal 50% | ACHN renal 30.9% | CAKI-1 renal 27.3% | OVCAR-8 ovarian 29.4% | OVCAR-5 ovarian 48.3% | OVCAR-4 ovarian 20.2% | SK-OV-3 ovarian 53.2% | IGROV1 ovarian 14.4% | HS 578T breast 34.1% | NCI/ADR-RES ovarian 56.5%
active: A498 renal -4.07% | CCRF-CEM leukemia -6.22% | MOLT-4 leukemia -12.8% | SR leukemia -57.8% | RPMI-8226 leukemia -41.8% | OVCAR-3 ovarian -14.3%

C#CCNC1CCC(c2csc(C#C)n2)=C1C (stereo not given)
inactive: SK-MEL-2 melanoma 101% | EKVX NSCLC 24.8% | SN12C renal 65.4% | UO-31 renal 44.7% | TK-10 renal 130% | CAKI-1 renal 58.3% | A498 renal 118% | MOLT-4 leukemia 84.7% | OVCAR-8 ovarian 40.5% | OVCAR-5 ovarian 76% | OVCAR-4 ovarian 90.3% | SK-OV-3 ovarian 92.7% | HS 578T breast 90.7% | NCI/ADR-RES ovarian 33.9%
active: ACHN renal -88.2% | CCRF-CEM leukemia -9.98% | SR leukemia 2.46% | RPMI-8226 leukemia -28.1% | IGROV1 ovarian -63.6% | OVCAR-3 ovarian -21.9%

CS(=O)(=O)c1ccc(-n2cc(/C=N/O)c(-c3ccccc3)n2)cc1
active: IGROV1 ovarian -26.2%
inactive: SK-MEL-2 melanoma 92.3% | EKVX NSCLC 81.7% | SN12C renal 89.5% | UO-31 renal 76% | TK-10 renal 92.5% | ACHN renal 78.4% | CAKI-1 renal 73.8% | A498 renal 83.7% | CCRF-CEM leukemia 33.8% | MOLT-4 leukemia 28.7% | SR leukemia 30.3% | RPMI-8226 leukemia 70.9% | OVCAR-8 ovarian 84.2% | OVCAR-5 ovarian 98.6% | OVCAR-4 ovarian 77.6% | SK-OV-3 ovarian 109% | OVCAR-3 ovarian 94.4% | HS 578T breast 95.4% | NCI/ADR-RES ovarian 84.4%
